# According to PubChem BioAssay (NCATS):
# “And” between values parts separate entries of the source, which are not always exact repeats. Equal entries are not always repeated. Inconclusive results are not listed. A call without a number means that no potency is given here. The source made the active and inactive calls. Calls come from the whole dose curve; as a rule, active = well fitted curve in the direction sought with a large enough effect; inconclusive = small, poorly fitted or top-dose-only effect, or another doubt; inactive = no such curve, though single readings can be large; an effect the other way counts as inactive or inconclusive.
# Legend:
# [1] = qHTS of pediatric cancer cell lines to identify multiple opportunities for drug repurposing: Confirmatory screen for BT-12 cells (AID 1347112); note: nearly all actives have a fitted effect of over 55% in size
# How it was run: (§1)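 Cells (500-1,000/well) in growth media were settled 5 h at 37 degrees C, then given compounds for 48 h. Viability was read as CellTiter-Glo luminescence. Primary runs used MIPE at 11 points (0.78 nM-46 µM) and NPC at 8 points (0.59 nM-46 µM); follow-ups used 11 points.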
# [2] = qHTS of pediatric cancer cell lines to identify multiple opportunities for drug repurposing: Confirmatory screen for NB-EBc1 cells (AID 1347115);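 note: cells exposed to compound for 48 h before the viability read; nearly all actives have a fitted effect of over 45% in size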
# How it was run: as §1
# [3] = qHTS of pediatric cancer cell lines to identify multiple opportunities for drug repurposing: Confirmatory screen for Rh41 cells (AID 1347123);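 note: 48 h compound exposure; nearly all actives have a fitted effect of over 60% in size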
# How it was run: as §1
# [4] = qHTS of pediatric cancer cell lines to identify multiple opportunities for drug repurposing: Confirmatory screen for RD cells (AID 1347124);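 note: cells exposed to compound for 48 h before viability readout; nearly all actives have a fitted effect of over 65% in size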
# How it was run: as §1
# [5] = qHTS of pediatric cancer cell lines to identify multiple opportunities for drug repurposing: Confirmatory screen for Rh18 cells (AID 1347125); note: nearly all actives have a fitted effect of over 55% in size
# How it was run: as §1
# [6] = qHTS of pediatric cancer cell lines to identify multiple opportunities for drug repurposing: Confirmatory screen for Rh30 cells (AID 1347126); note: nearly all actives have a fitted effect of over 55% in size
# How it was run: as §1
# [7] = qHTS of pediatric cancer cell lines to identify multiple opportunities for drug repurposing: Confirmatory screen for SK-N-SH cells (AID 1347129);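 note: cells exposed to compound for 48 h before viability read; nearly all actives have a fitted effect of over 60% in size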
# How it was run: as §1
# [8] = qHTS of pediatric cancer cell lines to identify multiple opportunities for drug repurposing: Confirmatory screen for LAN-5 cells (AID 1347113); note: nearly all actives have a fitted effect of over 65% in size
# How it was run: as §1
# [9] = qHTS of pediatric cancer cell lines to identify multiple opportunities for drug repurposing: Confirmatory screen for DAOY cells (AID 1347114); note: nearly all actives have a fitted effect of over 65% in size
# How it was run: (§2)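 Viability measured as metabolically active cells via CellTiter-Glo luminescence following 48 hours of compound exposure, 11-point dilutions in confirmatory testing. 500-1,000 cells/well plated 5 hours before dosing; controls were DMSO and 2.3 µM bortezomib.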
# [10] = qHTS of pediatric cancer cell lines to identify multiple opportunities for drug repurposing: Confirmatory screen for SJ-GBM2 cells (AID 1347116); note: nearly all actives have a fitted effect of over 60% in size
# How it was run: as §2
# [11] = qHTS of pediatric cancer cell lines to identify multiple opportunities for drug repurposing: Confirmatory screen for BT-37 cells (AID 1347117); note: nearly all actives have a fitted effect of over 55% in size
# How it was run: as §1
# [12] = qHTS of pediatric cancer cell lines to identify multiple opportunities for drug repurposing: Confirmatory screen for MG 63 (6-TG R) cells (AID 1347119); note: nearly all actives have a fitted effect of over 55% in size
# How it was run: as §1
# [13] = qHTS of pediatric cancer cell lines to identify multiple opportunities for drug repurposing: Confirmatory screen for control Hh wild type fibroblast cells (AID 1347121); note: nearly all actives have a fitted effect of over 70% in size
# How it was run: as §1
# [14] = qHTS of pediatric cancer cell lines to identify multiple opportunities for drug repurposing: Confirmatory screen for Saos-2 cells (AID 1347127); note: nearly all actives have a fitted effect of over 60% in size
# How it was run: as §1
# [15] = qHTS of pediatric cancer cell lines to identify multiple opportunities for drug repurposing: Confirmatory screen for OHS-50 cells (AID 1347128)
# How it was run: as §1
# Furin (Homo sapiens) = Furin (Homo sapiens) (UniProt P09958); test: Furin counterscreen qHTS for Zika virus inhibitors (AID 1347149); note: nearly all actives have a fitted effect of over 70% in size
# How it was run: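 Counterscreen measures cleavage of 2 microM BOC-RVRR-AMC, below its ~15 microM Km, by 5 nM full-length human furin at pH 7.0 after a 15-min compound preincubation. Inhibition derives from the 15-min fluorescence increase at 37C.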
# [16] = system: Zika virus NS2B-NS3 protease (unlinked); test: Optimization of GU AMC qHTS for Zika virus inhibitors: Unlinked NS2B-NS3 protease assay (AID 1347151); note: nearly all actives have a fitted effect of over 80% in size
# How it was run: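 In this qHTS, compounds acted on 25 nM unlinked Zika NS2B–NS3 in pH 8.0 Tris/Tween buffer. Cleavage of an AMC peptide ran 15 min at room temperature, to about 20% conversion.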
# [17] = molecular target: N-terminal Xaa-Pro-Lys N-methyltransferase 1 (Homo sapiens) (UniProt Q9BV86); test: qHTS Assay for Inhibitors of N-terminal methyltransferase 1 (NTMT1): LOPAC validation of the NTMT1 SAHH-coupled ThioGlo3 Assay (AID 1347143);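 note: SAH from peptide methylation measured as thiol fluorescence via SAHH coupling and ThioGlo3; nearly all actives have a fitted effect of over 70% in size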
# How it was run: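 In this qHTS pilot against the LOPAC set, 125nM NTMT1 met compounds tested at multiple concentrations, and fluorescence was normalized to background.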
# [18] = system: Zika virus NS2B-NS3 protease (linked construct); test: Confirmatory screen NINDS AMC qHTS for Zika virus inhibitors (AID 1347152); note: nearly all actives have a fitted effect of over 70% in size
# How it was run: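 Concentration-response confirmation used the NINDS linked protease (NS2B hydrophilic domain joined to NS3 protease domain), 1 nM, with a 15-min compound preincubation. Substrate, Nle-KRR-AMC at 10 microM, was read by UV fluorescence before and after 15 min.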
# [19] = system: Zika virus NS2B-NS3 protease (unlinked complex); test: Confirmatory screen GU AMC qHTS for Zika virus inhibitors (AID 1347153); note: nearly all actives have a fitted effect of over 70% in size
# How it was run: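 Unlinked enzyme 25 nM, Tris pH 8.0/0.01% Tween 20; cpd 15 min RT, dark; + AMC substrate 10 µM (Km 18.3 µM); 340/450 nm read at t0 and 15 min; % inhibition → 4-param fit.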
# Potency is the fitted concentration of half-maximal effect.
# Sequence of Furin (Homo sapiens) (P09958 whole entry, looked up): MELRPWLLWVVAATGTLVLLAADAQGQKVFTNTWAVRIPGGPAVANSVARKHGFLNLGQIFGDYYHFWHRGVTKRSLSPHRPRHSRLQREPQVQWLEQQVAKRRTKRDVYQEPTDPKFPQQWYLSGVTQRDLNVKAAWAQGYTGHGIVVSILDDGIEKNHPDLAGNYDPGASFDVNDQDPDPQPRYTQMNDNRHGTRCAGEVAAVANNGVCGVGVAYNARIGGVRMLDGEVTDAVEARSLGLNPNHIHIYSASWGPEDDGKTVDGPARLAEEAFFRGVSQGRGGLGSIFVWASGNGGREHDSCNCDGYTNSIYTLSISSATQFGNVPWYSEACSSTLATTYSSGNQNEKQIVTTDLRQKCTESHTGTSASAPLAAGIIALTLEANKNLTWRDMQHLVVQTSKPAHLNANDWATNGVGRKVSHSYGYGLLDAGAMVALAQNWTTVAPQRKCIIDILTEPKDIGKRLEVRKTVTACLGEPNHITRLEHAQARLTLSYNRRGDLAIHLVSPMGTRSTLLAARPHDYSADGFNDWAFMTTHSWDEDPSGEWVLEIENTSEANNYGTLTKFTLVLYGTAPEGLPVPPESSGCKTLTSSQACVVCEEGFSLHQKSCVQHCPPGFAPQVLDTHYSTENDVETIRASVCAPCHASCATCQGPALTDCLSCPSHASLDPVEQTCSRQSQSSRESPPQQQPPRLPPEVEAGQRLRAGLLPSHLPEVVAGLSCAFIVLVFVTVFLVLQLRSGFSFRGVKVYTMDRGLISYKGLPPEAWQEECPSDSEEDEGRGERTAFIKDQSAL
# Sequence of N-terminal Xaa-Pro-Lys N-methyltransferase 1 (Homo sapiens) (Q9BV86 whole entry, looked up): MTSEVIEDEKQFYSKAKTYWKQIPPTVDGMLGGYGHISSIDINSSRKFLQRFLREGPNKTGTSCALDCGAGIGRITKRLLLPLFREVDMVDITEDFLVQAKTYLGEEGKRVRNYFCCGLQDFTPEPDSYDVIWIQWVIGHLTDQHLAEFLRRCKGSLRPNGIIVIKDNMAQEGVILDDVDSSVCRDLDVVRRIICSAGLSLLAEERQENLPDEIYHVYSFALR
compound,measurement,setting,value
CS(=O)(=O)CCNCc1ccc(-c2ccc3ncnc(Nc4ccc(OCc5cccc(F)c5)c(Cl)c4)c3c2)o1,Potency,[1],13.1 µM (active)
same,Potency,[2],inactive
same,Potency,[3],8.27 µM (active)
same,Potency,[4],inactive
same,Potency,[5],14.7 µM (active)
same,Potency,[6],14.7 µM (active)
same,Potency,[7],23.5 µM (active)
O=C(Nc1ccc([N+](=O)[O-])cc1Cl)c1cc(Cl)ccc1O,Potency,[1],3.23 µM (active)
same,Potency,[8],3.23 µM (active)
same,Potency,[9],1.02 µM (active)
same,Potency,[2],1.44 µM (active)
same,Potency,[10],4.07 µM (active)
same,Potency,[11],1.44 µM (active)
same,Potency,[12],1.62 µM (active)
same,Potency,[13],3.62 µM (active)
same,Potency,[3],1.15 µM (active)
same,Potency,[4],4.56 µM (active)
same,Potency,[5],3.62 µM (active)
same,Potency,[6],2.29 µM (active)
same,Potency,[14],2.29 µM (active)
same,Potency,[15],1.62 µM (active)
same,Potency,[7],3.23 µM (active)
same,Potency,Furin (Homo sapiens),inactive
same,Potency,[16],inactive
CC(COc1ccccc1)N(CCCl)Cc1ccccc1 (stereo unspecified),Potency,[8],20.8 µM (active)
same,Potency,[11],18.5 µM (active)
same,Potency,[3],13.1 µM (active)
same,Potency,[5],18.5 µM (active)
same,Potency,[6],16.5 µM (active)
same,Potency,[14],14.7 µM (active)
Cn1c(=O)c2[nH]cnc2n(C)c1=O,Potency,[17],inactive
same,Potency,[16],inactive
O=C1N(c2ccccc2)c2ccccc2C1(Cc1ccncc1)Cc1ccncc1,Potency,[17],inactive
same,Potency,[16],inactive
Cc1ccc(-c2cc(C(F)(F)F)nn2-c2ccc(S(N)(=O)=O)cc2)cc1,Potency,[17],inactive
same,Potency,[16],inactive
NCCc1cnc[nH]1,Potency,[17],inactive
same,Potency,[16],inactive
CC(C)(Oc1ccc(C2CC2(Cl)Cl)cc1)C(=O)O (stereo unspecified),Potency,[17],inactive
same,Potency,[16],inactive
CN(C)c1nc(N(C)C)nc(N(C)C)n1,Potency,[17],inactive
same,Potency,[16],inactive
Cc1cc(C(C)(C)C)cc(C)c1CC1=NCCN1,Potency,[17],inactive
same,Potency,[16],inactive
Cc1ccc(C(=O)Nc2ccc(S(=O)(=O)O)c3cc(S(=O)(=O)O)cc(S(=O)(=O)O)c23)cc1NC(=O)c1cccc(NC(=O)Nc2cccc(C(=O)Nc3cc(C(=O)Nc4ccc(S(=O)(=O)O)c5cc(S(=O)(=O)O)cc(S(=O)(=O)O)c45)ccc3C)c2)c1,Potency,[17],inactive
same,Potency,[16],16.8 µM (active)
NCCS(=O)(=O)O,Potency,[17],inactive
same,Potency,[16],inactive
COc1cc2nc(N3CCN(C(=O)C4COc5ccccc5O4)CC3)nc(N)c2cc1OC (stereo unspecified),Potency,[17],56.2 µM (active)
same,Potency,[16],26.7 µM (active)
OCCN1CCN(CCCN2c3ccccc3Sc3ccc(C(F)(F)F)cc32)CC1,Potency,[17],44.7 µM (active)
same,Potency,[16],inactive
O=c1[nH]cc(F)c(=O)[nH]1,Potency,[17],inactive
same,Potency,[16],inactive
CCN1CCCC1CNC(=O)c1cc(S(=O)(=O)CC)c(N)cc1OC (stereo unspecified),Potency,[17],inactive
same,Potency,[16],inactive
COc1ccc(CCN(C)CCCC(C#N)(c2ccc(OC)c(OC)c2)C(C)C)cc1OC (stereo unspecified),Potency,[17],inactive
same,Potency,[16],inactive
NC(=O)OCC(COC(N)=O)c1ccccc1,Potency,[17],inactive
same,Potency,[16],inactive
COc1ccc(C2CNC(=O)C2)cc1OC1CCCC1 (stereo unspecified),Potency,[17],inactive
same,Potency,[16],inactive
CC1COc2c(N3CCN(C)CC3)c(F)cc3c(=O)c(C(=O)O)cn1c23 (stereo unspecified),Potency,[17],56.2 µM (active)
same,Potency,Furin (Homo sapiens),24.1 µM (active) and 27.1 µM (active)
same,Potency,[16],15 µM (active)
same,Potency,[18],24.1 µM (active) and 27.1 µM (active)
same,Potency,[19],27.1 µM (active)
CC(C)NCC(O)COc1ccc(CCOCC2CC2)cc1 (stereo unspecified),Potency,[17],inactive
same,Potency,[16],inactive
CC(=O)OCC(CCn1cnc2cnc(N)nc21)COC(C)=O,Potency,[17],56.2 µM (active)
same,Potency,[16],26.7 µM (active)
CC[N+](CC)(CC)CCOc1cccc(OCC[N+](CC)(CC)CC)c1OCC[N+](CC)(CC)CC,Potency,[17],44.7 µM (active)
same,Potency,[16],inactive
Cn1cnc2c1c(=O)[nH]c(=O)n2C,Potency,[17],inactive
same,Potency,[16],inactive
Nc1ccn([C@H]2CC[C@@H](CO)O2)c(=O)n1,Potency,[17],inactive
same,Potency,[16],inactive
Fc1ccc([C@@H]2CCNC[C@H]2COc2ccc3c(c2)OCO3)cc1,Potency,[17],inactive
same,Potency,[16],inactive
CN(CCOc1ccc(NS(C)(=O)=O)cc1)CCc1ccc(NS(C)(=O)=O)cc1,Potency,[17],inactive
same,Potency,[16],inactive
CC12CC3CC(C)(C1)CC(N)(C3)C2,Potency,[17],inactive
same,Potency,[16],inactive
CCOC(=O)c1ncn2c1CN(C)C(=O)c1cc(F)ccc1-2,Potency,[17],inactive
same,Potency,[16],inactive
CN1C2CCC1CC(OC(=O)C(CO)c1ccccc1)C2 (stereo unspecified),Potency,[17],inactive
same,Potency,[16],inactive
CN(C)CCC=C1c2ccccc2C=Cc2ccccc21,Potency,[17],inactive
same,Potency,[16],inactive
NS(=O)(=O)c1cc2c(cc1Cl)NCNS2(=O)=O,Potency,[17],inactive
same,Potency,[16],inactive
COc1cc2nc(N(C)CCCNC(=O)C3CCCO3)nc(N)c2cc1OC (stereo unspecified),Potency,[17],39.8 µM (active)
same,Potency,[16],26.7 µM (active)
CC(C)(C)C(=O)Oc1ccc(S(=O)(=O)Nc2ccccc2C(=O)NCC(=O)O)cc1,Potency,[17],inactive
same,Potency,Furin (Homo sapiens),inactive
same,Potency,[18],inactive
same,Potency,[19],inactive
COc1nc(C)nc(Cl)c1NC1=NCCN1,Potency,[17],inactive
same,Potency,[16],inactive
CN1CCN(C2=Nc3cc(Cl)ccc3Nc3ccccc32)CC1,Potency,[16],inactive
CN1C(C(=O)Nc2ccccn2)=C(O)c2ccccc2S1(=O)=O,Potency,[16],inactive
Nc1nc2c(ncn2COC(CO)CO)c(=O)[nH]1,Potency,[17],inactive
same,Potency,[16],inactive
CN(C)CCOC(c1ccccc1)c1ccccc1,Potency,[17],inactive
same,Potency,[16],inactive
Cn1c(=O)c2c(ncn2C)n(C)c1=O,Potency,[17],inactive
same,Potency,[16],inactive
COc1ccccc1OCCNCC(O)COc1cccc2[nH]c3ccccc3c12 (stereo unspecified),Potency,[16],inactive
Cc1cc(C(C)(C)C)c(O)c(C)c1CC1=NCCN1,Potency,[17],inactive
same,Potency,[16],inactive
C[C@H]1c2cccc(O)c2C(O)=C2C(=O)[C@]3(O)C(O)=C(C(N)=O)C(=O)[C@@H](N(C)C)[C@@H]3[C@@H](O)[C@@H]21,Potency,Furin (Homo sapiens),inactive
same,Potency,[16],inactive
same,Potency,[18],inactive
same,Potency,[19],inactive
O=C(CCCN1CCC(O)(c2ccc(Cl)cc2)CC1)c1ccc(F)cc1,Potency,[17],inactive
same,Potency,[16],inactive
C[C@](N)(Cc1ccc(O)c(O)c1)C(=O)O,Potency,[16],inactive
CCOC(=O)Nc1ccc(NCc2ccc(F)cc2)nc1N,Potency,[17],50.1 µM (active)
same,Potency,[16],23.8 µM (active)
same,Potency,[18],inactive
same,Potency,[19],inactive
Cn1ccc2cc3c(cc21)CCN3C(=O)Nc1cccnc1,Potency,Furin (Homo sapiens),21.5 µM (active)
same,Potency,[18],24.1 µM (active)
same,Potency,[19],27.1 µM (active)
O=C(C1CCCCC1)N1CC(=O)N2CCc3ccccc3C2C1 (stereo unspecified),Potency,[17],inactive
same,Potency,[16],inactive
NC(CO)C(=O)NNCc1ccc(O)c(O)c1O (stereo unspecified),Potency,[17],8.91 µM (active)
same,Potency,[16],inactive
CNCCCC12CCC(c3ccccc31)c1ccccc12,Potency,[16],inactive
CN1CCC(=C2c3ccccc3C=Cc3ccccc32)CC1,Potency,[17],inactive
same,Potency,[16],inactive
